Values joined by “and” are separate entries in the source; they are usually repeats but may differ in a detail not shown here. Equal values may be shown once. Records with an inconclusive call do not appear. Active and inactive are the calls of the source. Unless noted, calls follow the shape of the dose curve; as a rule, active = well fitted curve in the direction sought with a large enough effect; inconclusive = small, poorly fitted or top-dose-only effect, or another doubt; inactive = no such curve, though single readings can be large; an effect the other way counts as inactive or inconclusive.
What was measured:
[1] = Cell Viability - BJ (AID 421; calls by dose curve;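 also: potency is read from the fitted curve at half-maximal effect; cells exposed to compound for 40 hours at 37 °C before readout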); conditions: BJ fibroblast viability, qHTS
In short: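 Luminescent ATP signal (CellTiter-Glo, 20 min at room temperature) served as the read-out of viable BJ cells after 40 hours of compound treatment. Responses were scaled between DMSO and 100 uM tamoxifen, and AC50 values were obtained by Hill modeling.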

[2] = Cell Viability - Hek293 (AID 427;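 active = compounds whose dose-response curve shows a full or clear partial loss of cell viability, called from curve shape rather than a numeric limit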;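 also: potency is read from the fitted curve at half-maximal effect; cells exposed to compound for 40 hours at 37 °C before reading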); conditions: qHTS
In short: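 Luminescent ATP read-out (CellTiter-Glo, 20 min RT) after 40 hr compound exposure at 37 °C in complete medium. Signal normalized to DMSO (basal) and 100 uM tamoxifen (100% inhibition); concentration-response fitted with the standard Hill equation to give AC50.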

[3] = Cell Viability - HepG2 (AID 433; calls by dose curve;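 also: potency is read from the fitted curve at half-maximal effect; potency for ATP loss meaning cytotoxicity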); conditions: qHTS
In short: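 ATP luminescence (CellTiter-Glo) after 40 h compound exposure, 37 °C, HepG2, 1500 cells/well, complete medium. Normalized: DMSO = basal, 100 uM tamoxifen = 100% inhibition. AC50 via standard Hill equation.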

[4] = Cell Viability - MRC5 (AID 434; calls by dose curve;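 also: potency is read from the fitted curve at half-maximal effect; potency reflects cytotoxicity seen as loss of intracellular ATP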); conditions: MRC5 lung fibroblast viability, qHTS
In short: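 MRC5 normal human lung fibroblasts, 1500 cells/well, exposed to compound for 40 hr at 37 C. Cellular ATP was read by CellTiter-Glo luminescence; data normalized to DMSO and 100 uM tamoxifen, with AC50 from Hill fits.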

[5] = Cell Viability - SK-N-SH (AID 435; calls by dose curve; also: potency is read from the fitted curve at half-maximal effect); conditions: SK-N-SH neuroblastoma cell viability qHTS
In short: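 CellTiter-Glo ATP luminescence, 20 min RT read; cells pre-plated 5 hr, compound 40 hr at 37 °C, 1500 cells/well, complete medium. Normalized DMSO = 0, 100 uM tamoxifen = 100% inhibition; Hill-fit AC50.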

[6] = Cell Viability - N2a (AID 540); conditions: N2a mouse neuroblastoma cell viability; activity change, negative = cytotoxicity: at 92.2 µM (top of the series);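 also: plate controls were DMSO alone for no effect and tamoxifen control for full effect; nearly all actives have a fitted effect of over 45% in size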
In short: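 First, 1500 N2a cells per well incubate 5 hr at 37 °C; next, compounds are added and incubated 40 hr at 37 °C; finally CellTiter-Glo is added and luminescence read after 20 min, with AC50 derived by Hill modeling.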

[7] = Cell Viability - NIH 3T3 (AID 541); conditions: NIH 3T3 cell viability, qHTS; activity change, negative = cytotoxicity: at 92.2 µM (top of the series);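 also: plate controls were DMSO alone for no effect and tamoxifen positive control for full effect; nearly all actives have a fitted effect of over 25% in size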
In short: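 AC50 values reflect concentration-dependent loss of intracellular ATP in NIH 3T3 cells after 40 hr treatment in complete culture medium, quantified by luciferase-based luminescence.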

[8] = Cell Viability - HUV-EC-C (AID 542); also: % is scaled to controls: 0 for no effect and ±100 for the full control effect; nearly all actives have a fitted effect of over 35% in size
In short: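 Decrease in cellular ATP, quantified by luciferase luminescence, reflects toxicity in normal human vascular endothelial HUV-EC-C cells given compound for 40 hr in complete culture medium. Values are AC50s from concentration-response curves.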

[9] = Cell Viability - H-4-II-E (AID 543); also: % is scaled to controls: 0 for no effect and ±100 for the full control effect; nearly all actives have a fitted effect of over 35% in size
In short: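 Here, cytotoxicity is measured in the rat hepatoma line H-4-II-E as loss of intracellular ATP after 40 hr compound treatment, detected by luciferase luminescence.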

[10] = Cell Viability - SH-SY5Y (AID 544); conditions: SH-SY5Y neuroblastoma cell viability; viability change, negative = cytotoxic: at 92.2 µM (top of the series); also: nearly all actives have a fitted effect of over 55% in size
In short: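 Cytotoxicity is scored as a concentration-dependent fall in intracellular ATP in human SH-SY5Y cells treated 40 hr in complete culture medium. Potency is expressed as AC50 from a Hill equation fit.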

[11] = Cell Viability - Renal Proximal Tubule (AID 545); conditions: renal proximal tubule cells viability, primary cells of rat origin; activity change, negative = cytotoxicity: at 91.7 µM (top of the series); also: nearly all actives have a fitted effect of over 40% in size
In short: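 Rat kidney proximal tubule cells, freshly isolated; 1000 cells/well, 5 hr settle, compound 40 hr 37 °C. CellTiter-Glo 20 min RT, luminescence read. AC50 by standard Hill fit.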

[12] = Cell Viability - Mesenchymal (AID 546); conditions: mesenchymal cells viability, qHTS; activity change, negative = cytotoxicity: at 91.7 µM (top of the series);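 also: cells exposed to compound for 40 hours before reading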
In short: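 Human kidney mesenchymal cells from normal renal glomeruli, 1000 cells/well, rested 5 hr at 37 °C, then treated 40 hr at 37 °C in complete medium. Cellular ATP read by CellTiter-Glo luminescence; AC50 from Hill-equation fits.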

[13] = Cellular Toxicity (caspase-3) HepG2 (AID 654);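 also: cells exposed to compound for 16 hours before reading; 0% = DMSO alone and 100% = caspase signal from 100 µM tamoxifen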
In short: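 qHTS, HepG2, 1500 cells/well, complete medium; cpd 16 h 37 °C; Caspase-Glo 3/7, 20 min RT; lum. Norm: DMSO vs 100 uM tamoxifen; AC50 Hill fit.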

[14] = Cellular Toxicity (caspase-3) Jurkat (AID 655); conditions: Jurkat caspase-3 activation, luminescence; caspase-3 activation: at 92.2 µM (top of the series), DMSO = 0%, tamoxifen = 100%;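 also: cells exposed to compound for 16 h at 37 °C before reading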
In short: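 Luminescent caspase-3/7 readout (aminoluciferin substrate cleavage) in human T-cell leukemia Jurkat cells after 16 hr compound exposure. Concentration-response normalized to DMSO and 100 uM tamoxifen; AC50 by standard Hill equation.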

[15] = Cellular Toxicity (caspase-3) BJ (AID 658); conditions: Potency: caspase-3 activation;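 also: 0% = DMSO basal and 100% = 10 µM staurosporine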
In short: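 BJ human foreskin fibroblasts, 1000 cells/well, treated 16 hours at 37 °C in complete medium; caspase 3/7 activity by Caspase-Glo luminescence after 1 hr at room temperature. Normalized to DMSO and 10 uM staurosporine; AC50 from Hill fits.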

[16] = Cellular Toxicity (caspase-3) Mesangial (AID 660); conditions: mesangial cells, normalized: DMSO 0%, 100 µM tamoxifen 100%; at 91.7 µM (top of the series);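 also: combined caspase 3 and 7 activity read by Caspase-Glo luminescence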
In short: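 Concentration-response qHTS: compound-induced rise in caspase 3/7 luminescence in human mesangial cells after 16 h, normalized to DMSO and 100 uM tamoxifen controls.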

[17] = Cellular Toxicity (caspase-3) SK-N-SH (AID 661); conditions: SK-N-SH caspase-3 activation, qHTS; caspase-3 activation: at 91.7 µM (top of the series), DMSO as zero, staurosporine as full;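 also: 0% = DMSO basal and 100% = 10 µM staurosporine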
In short: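 Caspase 3/7 activation is measured as a luminescence increase from aminoluciferin released by substrate cleavage in SK-N-SH cells after 16 hr compound treatment; values are AC50 from concentration-response curves.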

[18] = Cellular Toxicity (caspase-3) H-4-II-E (AID 663); conditions: H-4-II-E rat hepatoma; Potency: caspase-3 activation; caspase-3 activation: at 92.2 µM (top of the series), scaled: DMSO 0%, 100 µM tamoxifen 100%;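 also: cells exposed to compound for 16 hr before readout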
In short: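 Rat hepatoma H-4-II-E cells (1500/well) plated 5 hr, then exposed to compound titrations for 16 hr at 37 °C. Caspase-Glo 3/7 luminescence read after 20 min at RT; data normalized to DMSO and 100 uM tamoxifen, AC50 from Hill fits.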

[19] = Cellular Toxicity (caspase-3) NIH 3T3 (AID 666);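 also: 0% = DMSO basal and 100% = 100 µM tamoxifen stimulation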
In short: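 Concentration-response qHTS in NIH 3T3 mouse fibroblasts scores caspase-3/7 activation as rising luminescence after 16 hr compound exposure. Signals are scaled between DMSO-only and 100 uM tamoxifen.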

[20] = Cellular Toxicity (caspase-3) Renal Proximal Tubule (AID 667);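 also: cells exposed to compound for 16 hours at 37 °C before detection; 0% = DMSO basal and 100% = 10 µM staurosporine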
In short: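 Luminescent caspase 3/7 signal from peptide-aminoluciferin cleavage measures apoptosis in freshly isolated rat kidney proximal tubule cells after 16 h compound exposure. Concentration-response data are normalized to DMSO and 10 uM staurosporine, and AC50 values come from Hill equation fits.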

[21] = Cell Viability - LYMP2-001 (AID 921);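 also: 0% = DMSO only and full inhibition = tetraoctylammonium bromide control wells; nearly all actives have a fitted effect of over 70% in size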
In short: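 CellTiter-Glo luminescence (intracellular ATP) after 24 hr compound exposure at 37 C, 2500 lymphoblastoid cells/well in complete medium. AC50 fitted with standard Hill equation; tetraoctylammonium bromide positive control.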

[22] = MultiTox-Fluor Cytotoxicity Assay - LYMP1-001 - Dead Cells (AID 946);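 also: 0% = DMSO and 100% = tetraoctylammonium bromide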
In short: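 AC50 from Hill fit of concentration-response; data normalized to DMSO (basal) and 15 uM tetraoctylammonium bromide (100%). LYMP1-001 lymphoblastoid cells, 2500/well, 16 hr compound at 37 C; dead-cell protease fluorescence, Ex/Em 485/520.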

[23] = Cell Viability - LYMP1-002 - Assay at 16 hr (AID 948);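 also: 0% = DMSO alone and full effect = 92 µM tetraoctylammonium bromide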
In short: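 LYMP1-002 human lymphoblastoid cells, 2500/well; 5 hr 37 C; cpd 16 hr 37 C; CellTiter-Glo 30 min RT; luminescence (ATP). Concentration-response, Hill-fit AC50. Pos ctrl tetraoctylammonium bromide.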

[24] = MultiTox-Fluor Cytotoxicity Assay - LYMP1-002 - Live Cells (AID 955); also: % is scaled to controls: 0 for no effect and ±100 for the full control effect
In short: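 Cytotoxicity in the human lymphoblastoid line LYMP1-002 is measured as loss of live-cell protease activity after 16 h treatment in complete culture medium. AC50 is derived from Hill-equation fits of qHTS concentration-response data.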

[25] = MultiTox-Fluor Cytotoxicity Assay - LYMP1-002 - Dead Cells (AID 960);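 also: 0% = DMSO and 100% = tetraoctylammonium bromide; nearly all actives have a fitted effect of over 60% in size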
In short: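 Acute cytotoxicity in a human lymphoblastoid line is scored as rising dead-cell protease signal after 16 hr exposure at 37 C, measured fluorometrically (485/520).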

[26] = MultiTox-Fluor Cytotoxicity Assay - LYMP1-003 - Dead Cells (AID 961);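 also: 0% = DMSO and 100% = tetraoctylammonium bromide; nearly all actives have a fitted effect of over 70% in size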
In short: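 Human lymphoblastoid LYMP1-003 cells (2500/well) were treated with compounds for 16 hr at 37 C in complete medium. Dead-cell protease release was read by bis-AAF-R110 fluorescence (Ex/Em 485/520). AC50 came from Hill fits, normalized to DMSO and 15 uM tetraoctylammonium bromide.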

[27] = MultiTox-Fluor Cytotoxicity Assay - LYMP1-003 - Live Cells (AID 962);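 also: 0% = DMSO only and full loss = 92 µM tetraoctylammonium bromide; cytotoxic hits lower the live-cell protease signal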
In short: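 Cells plated at 2500 per well and incubated 5 hr; compounds added and incubated 16 hr at 37 C; MultiTox-Fluor reagent added for 60 min at room temperature; fluorescence of liberated AFC measured at 405/510 nm.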

[28] = Cell Viability - LYMP1-003 - Assay at 24 hr (AID 963);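 also: plate controls were DMSO only for no effect and tetraoctylammonium bromide positive control for full effect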
In short: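 Acute toxicity in LYMP1-003 lymphoblastoid cells: 24 hr compound treatment at 37 C, ATP measured with CellTiter-Glo after 30 min at room temperature. AC50 derived by fitting the Hill equation to qHTS titrations.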

[29] = Cell Viability - LYMP1-003 - Assay at 40 hr (AID 964); also: % is scaled to controls: 0 for no effect and ±100 for the full control effect; nearly all actives have a fitted effect of over 60% in size
In short: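 This qHTS cytotoxicity screen treats human lymphoblastoid cells (LYMP1-003) with compounds for 40 hr and quantifies cellular ATP via luciferase luminescence.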

[30] = Cell Viability - LYMP2-003 (AID 965);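 also: cells exposed to compounds for 24 h before reading; 0% = DMSO only and full effect = 92 µM tetraoctylammonium bromide; nearly all actives have a fitted effect of over 50% in size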
In short: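 CellTiter-Glo luminescence (cellular ATP) after 24 h compound exposure at 37 C in complete medium; 2500 cells/well, 5 h settling beforehand. Concentration-response fitted to standard Hill equation for AC50. Tetraoctylammonium bromide served as positive control.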

[31] = Cell Viability - LYMP2-004 (AID 966);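 also: plate controls were DMSO only for no effect and tetraoctylammonium bromide control for full effect; nearly all actives have a fitted effect of over 65% in size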
In short: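 Acute toxicity is scored as a concentration-dependent drop in intracellular ATP, quantified by luciferase luminescence, in human lymphoblastoid cells exposed to compound for 24 hr. AC50 derives from Hill-equation modelling.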

[32] = Cell Viability - LYMP2-009 (AID 968);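 also: 0% = DMSO alone and the full-kill end = tetraoctylammonium bromide at 92 µM; nearly all actives have a fitted effect of over 55% in size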
[33] = Cell Viability - LYMP2-011 (AID 969);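 also: 0% = DMSO only and full inhibition = 92 µM tetraoctylammonium bromide; nearly all actives have a fitted effect of over 60% in size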
In short: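 Acute toxicity is scored as a concentration-dependent drop in intracellular ATP of a human lymphoblastoid line after 24 hr treatment. Values are AC50s modeled with the Hill equation.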

[34] = Cell Viability - LYMP2-013 (AID 970);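 also: 0% = DMSO only and full inhibition = tetraoctylammonium bromide control; nearly all actives have a fitted effect of over 55% in size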
In short: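 Acute toxicity was measured in human lymphoblastoid cells (2500/well) exposed to compound titrations for 24 hr, with ATP luminescence (CellTiter-Glo) as read-out and AC50 fitted by Hill equation.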

[35] = Cell Viability - LYMP2-015 (AID 971);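 also: 0% = DMSO only and full effect = 92 µM tetraoctylammonium bromide; nearly all actives have a fitted effect of over 55% in size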
In short: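 Acute toxicity was scored as a concentration-dependent drop in intracellular ATP in lymphoblastoid cells after 24 hr compound exposure in complete medium. Detection used CellTiter-Glo luciferase luminescence.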

[36] = Cell Viability - LYMP2-017 (AID 972)
In short: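 Steps: plate 2500 lymphoblastoid cells per well; incubate 5 hr at 37 C; add compound across a concentration series and incubate 24 hr at 37 C; add CellTiter-Glo and read luminescence after 30 min at room temperature; fit Hill curves for AC50.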

CN1[C@H]2CC(OC(=O)[C@H](CO)c3ccccc3)C[C@H]1[C@H]1O[C@H]12 (stereo partly specified)
inactive: Potency [1] > 92 µM | Potency [2] > 92 µM | Potency [3] > 92 µM | Potency [4] > 92 µM | Potency [5] > 92 µM | Potency [6] | Potency [7] | Potency [8] | Potency [9] | Potency [10] | Potency [11] | Potency [12] | Potency [13] | Potency [14] | Potency [15] | caspase-3 activation [16] -0.382% and 0.0869% | caspase-3 activation [17] -1.73% and -0.623% | caspase-3 activation [18] 0.771% and -1.21% | Potency [19] | outcome [20] | Potency [21] | Potency [22] | Potency [23] | Potency [24] | Potency [25] | Potency [26] | Potency [27] | Potency [28] | Potency [29] | Potency [30] | Potency [31] | Potency [32] | Potency [33] | Potency [34] | Potency [35] | Potency [36]

— PubChem BioAssay (NCATS)
